KB-V1 cytotox – KB-V1 MDR subline cytotoxicity. KB-V1 MDR cells viability, CellTiter-Glo, 72 h. Potency, µM (highest dose often 46.1 µM), actives largely listed as cytotoxic. 400,000 compounds, 3.4% hits; note: % is set by controls: 0 for no effect and ±100 for the full control effect; nearly all actives have a fitted effect of over 60% in size
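Cells of the MDR subline KB-V1 are plated, dosed with compound at multiple concentrations, and incubated 72 h at 37 degrees C; CellTiter-Glo is then added and luminescence read after 10 min.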
ELG1 repair inh – ELG1-dependent DNA repair inhibition. HEK293T ELG1-luciferase reporter, luminescence, 16 h; DNA damage induced by 5-fluorouridine. Potency, µM (top dose mostly 46.1 µM), inactives show at the highest dose activity change, negative = inhibition, most hits filed as inhibitors. 330,000 compounds, 2.3% hits. AID 504467; note: % is set by controls: 0 for no effect and ±100 for the full control effect; nearly all actives have a fitted effect of over 55% in size
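HEK293T cells expressing luciferase-tagged ELG1 (2,000/well) received 5-Fluorouridine plus compound or DMSO for 16 hr at 37 °C. Luciferase was read by ONE-Glo luminescence after 30 min at room temperature.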
SW480 rerep – inducers of DNA re-replication in SW480 colon cancer cells. SW480 DNA re-replication, Hoechst DNA content imaging, 48 h. Potency, µM (top dose mostly 46.1 µM), without a hit: at the top dose re-replication activation, usual class: activators. 340,000 compounds, 1.8% hits. AID 624297; note: % of control where 0% means no effect; nearly all actives have a fitted effect of over 55% in size
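Compounds, transferred as 23 nL by pin tool, were incubated with cells for 48 hr; DNA content per nucleus was then quantified by Hoechst staining and fluorescence plate imaging.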
KB-3-1 tox – kills parental KB-3-1 adenocarcinoma cells | KB-3-1 viability, CellTiter-Glo ATP luminescence, 72 h | 400,000 compounds, 1.4% hits | Potency, µM (top dose mostly 46.1 µM), hits mostly cytotoxic; note: % is set by controls: 0 for no effect and ±100 for the full control effect; nearly all actives have a fitted effect of over 60% in size
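Screening of KB-3-1 cells (DMEM, 10% FBS, phenol-red free) ran from lowest to highest compound concentration; after 72 h at 37 °C viability was read luminescently and curves fitted.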
MCF10A rereplic – DNA re-replication induction in MCF 10a cells. MCF 10A DNA re-replication, Hoechst nuclear intensity, 48 h. Potency, µM (top dose mostly 46.1 µM), without a hit: at the highest dose activity, positive = re-replication, hits mostly activators. 350,000 compounds, 2.9% hits. AID 624296; note: % of control where 0% means no effect; nearly all actives have a fitted effect of over 50% in size
Numbers without * were called inactive; i = inactive; ? = inconclusive; / = not tested or not shown; ! = not active in a repeat. Only some compounds are listed: those with a hit (about 8.1% of all), similar ones and a draw of the others. Calls come from the whole dose curve; as a rule, active = well fitted curve in the direction sought with a large enough effect; inconclusive = small, poorly fitted or top-dose-only effect, or another doubt; inactive = no such curve, though single readings can be large; an effect the other way counts as inactive or inconclusive. Potency is the fitted concentration of half-maximal effect.

SMILES	KB-V1 cytotox	ELG1 repair inh	SW480 rerep	KB-3-1 tox	MCF10A rereplic
Cc1ccc(OCCSc2nc3ncnc(N)c3[nH]2)cc1	i	-3%	-86%	i	?
COc1cc(S(=O)(=O)N2CCN3CCCC3C2)ccc1-n1cnnn1 (centres undefined)	i	0%	1%	i	-2%
CCOc1ccc(Nc2nnc(-n3nc(C)cc3C)c3ccccc23)cc1	i	/	/	i	/
CC(C)COc1ccccc1C1CC(=O)Nc2cc3c(cc21)OCO3 (centres undefined)	?	/	/	6.5µM*	/
CC(=O)Nc1ccc(NC2=C/C(=N/S(=O)(=O)c3cccs3)c3ccccc3C2=O)cc1	i	1.6µM*	4.1µM*	21µM*	8.2µM*
CC(=O)OC(C#CCN1CCOCC1)c1ccccc1 (centres undefined)	i	/	-10%	i	2%
Cn1nc(C(F)(F)F)c(C#N)c1N1CCN(c2ccccc2F)CC1	i	/	-1%	?	?
Cc1ccc(S(=O)(=O)N2CCC(C(=O)N/N=C/c3cccnc3)CC2)cc1	i	-2%	0%	i	2%
O=C(O)c1cccc(NC(=S)NC(NC(=O)c2ccccc2[N+](=O)[O-])C(Cl)(Cl)Cl)c1 (centres undefined)	i	26%	-8%	i	1%
Cn1c2ccccc2c2ncn(Cc3ccco3)c(=O)c21	?	10%	-8%	i	6%
COc1ccc(S(=O)(=O)c2c(Nc3c(C)cccc3C)sc(C(=O)c3ccc(F)cc3)c2N)cc1	?	/	/	5.8µM*	/
CCCCOc1ccc(C(=O)Oc2cc(C)[nH]c(=O)c2[N+](=O)[O-])cc1	i	9%	0%	i	18%
O=c1c2cc(N3CCOCC3)ccc2[nH]c(=S)n1Cc1cccc(Cl)c1	?	-4%	119%	i	?
O=C(Nc1ccc(C#Cc2ccccc2)cc1)C1CC1	15µM*	?	18%	i	20%
CC(=O)c1cccc(NC(=O)CN2C(=O)NC3(CCCCCCC3)C2=O)c1	i	-2%	-3%	i	?
COc1ccc(N2CCN(C(=O)c3ccc4c(c3)OCO4)CC2)cc1	21µM*	7%	-4%	i	?
CCOc1ccc(NC(=O)Cn2c(=O)n(CCCCC(=O)NCc3ccc4c(c3)OCO4)c(=O)c3ccccc32)cc1	i	/	/	i	/
Cc1nc2c(sc(=S)n2Cc2ccco2)c(=O)n1CC(=O)Nc1cc(F)ccc1F	i	0%	-5%	i	23µM*
CCN(CC(=O)Nc1ccc2c(c1)OCCO2)C(=O)CCOc1ccccc1	i	?	?	i	?
Cc1ccc(C)c(C(=O)Nc2nc3ccccc3[nH]2)c1	i	?	-2%	i	17%
CCOC(=O)c1c(SCCN2CCCCC2)n(-c2ccccc2)c(=S)n(-c2ccccc2)c1=O	i	/	12µM*	i	9.2µM*
CCc1nc(Nc2ccc(N3CCN(C(C)=O)CC3)cc2)c2oc3ccccc3c2n1	?	9.2µM*	1%	?	?
COc1ccc(C(=O)N/N=C/c2c(CO)cnc(C)c2O)cc1	?	13µM*	-10%	i	-4%
O=C(CCC(=O)OCc1ccc([N+](=O)[O-])cc1)Nc1ccc(F)cc1	i	-27%	-8%	i	-2%
CCC(C)(c1nnnn1-c1c(C)cccc1C)N(N=O)c1ccccc1Cl (centres undefined)	18µM*	-8%	/	?	?
SMILES	KB-V1 cytotox	ELG1 repair inh	SW480 rerep	KB-3-1 tox	MCF10A rereplic
Clc1ccc(C2Nc3cccc4cccc(c34)N2)c(Cl)c1	i	/	?	?	1%
CC1=CC(C)(C)N(S(=O)(=O)c2ccc(C)cc2)c2ccccc21	?	-4%	6%	16µM*	0%
O=C1C2CC=CCC2C(=O)N1c1ccc(Cc2ccncc2)cc1 (centres undefined)	16µM*	0%	-8%	?	?
COc1ccc(C(C(=O)NCc2ccccc2)N(C(=O)c2snc(C(N)=O)c2N)c2ccccc2OC)cc1 (centres undefined)	i	18µM*	?	?	2%
CCOc1ccc(NC(=O)c2cc3ccccc3cc2O)cc1	i	?	-15%	i	16µM*
Cc1cc(C)cc(C(=O)Nc2ccc(N3CCN(S(C)(=O)=O)CC3)cc2)c1	i	22%	-2%	i	?
CCOC(=O)/C=C1\SCC(=O)N1CC(=O)Nc1cccc(F)c1	i	-4%	-1%	i	-3%
COC(C/C=C\[C@@H](O)[C@@H](C)OCc1ccccc1)OC	i	/	-7%	i	-25%
CCOC(=O)C(C)Oc1cccc2c(=O)n(CC(=O)NCc3ccc(F)cc3)ccc12 (centres undefined)	1.3µM*	?	?	1.3µM*	?
CC1(C)CC(NC(=O)c2cc(Cl)ccc2Cl)CC(C)(C)N1	i	-3%	9.2µM*	i	2%
COc1cccc(Cn2cnc(-c3ccccc3OC)c2C2CC2)c1	18µM*	/	/	?	/
COc1ccc(OC)c(C2SCCN2S(=O)(=O)c2cccc(C(F)(F)F)c2)c1 (centres undefined)	i	?	-2%	i	-2%
Cc1cc(-c2cc(-c3ccc(Cl)cc3)on2)nc(NCC2CC2)n1	i	10%	-5%	i	0%
CCNC(=O)C1CCCN1S(=O)(=O)c1ccc(C)cc1 (centres undefined)	i	11%	0%	i	21µM*
CC(CN1CCCCC1)OC(=O)C1c2ccccc2Oc2ccccc21 (centres undefined)	i	-2%	3%	i	7%
CCOC(=O)c1[nH]c(C)c(C(=O)Nc2ccccc2C)c1C	i	?	?	?	3.7µM*
O=C(NC1CCCC1)C(c1ccsc1)N(Cc1ccccc1)C(=O)Cc1cccs1 (centres undefined)	4.6µM*	-8%	8%	i	20%
CCOC(=O)c1sc(NC(=O)CSc2nc(C)cc(C)n2)c(C#N)c1C	8.2µM*	-13%	-1%	i	?
O=C1c2cccc3c(N4CCCCC4)ccc(c23)C(=O)N1CCO	?	?	?	i	?
C[n+]1c2n(c3ccccc31)N=C(c1ccccc1)CS2	i	5.8µM*!	?	2.9µM*	?
O=C(NCc1cccnc1)/C(=C\c1ccc(-c2ccc(Br)cc2)o1)S(=O)(=O)c1ccccc1	7.3µM*	21µM*	15µM*	?	7.3µM*
CCOC(=O)Cn1nc(NC(=O)c2ccc(C(=O)OC)cc2)cc1C	i	25%	-10%	i	?

From PubChem BioAssay
